# Experiments:
# Settings in all cases: concentration: 1 μM, replicates: in singlicate; n = 1
# MTOR = system: MTOR
# MUSK = system: MUSK
# MYLK2 = system: MYLK2
# MYLK4 = system: MYLK4
# MYLK = system: MYLK
# MYO3A = system: MYO3A
# MYO3B = system: MYO3B
# NDR1 = system: T1, NDR1
# T1 construct: gene STK38
# NDR2 = system: NDR2
# NEK10 = system: NEK10
# NEK11 = system: NEK11
# NEK1 = system: NEK1
# NEK2 = system: NEK2
# NEK3 = system: NEK3
# NEK4 = system: NEK4
# NEK5 = system: NEK5
# NEK6 = system: NEK6
# NEK7 = system: NEK7
# NEK9 = system: NEK9
# NIK = system: T2, NIK
# T2 construct: gene MAP3K14
# 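Note: KINOMEscan kinase panel screen.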
Compound,%Inh (MTOR) [%],%Inh (MUSK) [%],%Inh (MYLK2) [%],%Inh (MYLK4) [%],%Inh (MYLK) [%],%Inh (MYO3A) [%],%Inh (MYO3B) [%],%Inh (NDR1) [%],%Inh (NDR2) [%],%Inh (NEK10) [%],%Inh (NEK11) [%],%Inh (NEK1) [%],%Inh (NEK2) [%],%Inh (NEK3) [%],%Inh (NEK4) [%],%Inh (NEK5) [%],%Inh (NEK6) [%],%Inh (NEK7) [%],%Inh (NEK9) [%],%Inh (NIK) [%]
O=C(Nc1n[nH]c2nc(-c3ccccc3O)ccc12)C1CC1 [SB-711880],16,0,85,0,28,36,1,6,0,0,0,0,0,18,0,0,0,3,6,18
Nc1ncc(-c2cn[nH]c2)c2scc(-c3ccc4c(c3)CCN4C(=O)Cc3ccccc3)c12 [GSK2593067],4,64,69,17,4,6,0,0,0,22,87,7,85,0,11,21,3,0,0,3
N#Cc1cnc2cc(-c3cnc(CNCCN4CCOCC4)s3)ccc2c1Nc1ccc(Oc2ccccc2)cc1 [GW664114],12,3,0,13,6,55,48,14,0,4,25,0,82,20,1,0,0,0,17,0
CCNC(=O)/C=C/c1n[nH]c2cc(Sc3ccccc3C(=O)NC)ccc12,14,32,3,20,11,8,0,25,18,24,0,0,0,26,0,5,38,0,0,0
CS(=O)(=O)c1cccc(CNc2nc(Nc3ccc4c(c3)CCC(=O)N4)ncc2C(F)(F)F)c1,62,12,16,0,7,0,0,58,0,0,0,0,0,37,0,28,6,0,0,0
COc1ccc(C2=C(Nc3cccc(O)c3)C(=O)NC2=O)cc1 [SB-390766],31,3,12,4,3,0,0,9,0,42,19,0,0,18,5,34,0,0,0,6
N#CC1(c2cccc(C(=O)Nc3cccc(Oc4ccc5nc(NC(=O)C6CC6)sc5n4)c3)c2)CC1,3,0,0,0,23,0,0,18,0,0,0,40,0,30,0,0,0,0,0,0
COc1ccc(C)c(Nc2ccnc(Nc3ccc(-c4cnc[nH]4)cc3)n2)c1.Cl [GW784041],0,0,7,0,18,11,27,22,0,0,0,0,2,7,0,14,0,4,0,0
O=C(O)C(F)(F)F.O=c1[nH]ccc2nc(N[C@@H]3CCNC3)nc(Nc3cc(Cl)cc(Cl)c3)c12 [GSK2188764],9,3,50,36,92.4,59,0,82,68,81,0,28,23,23,17,14,0,13,25,64
